TDP1 inh = TDP1 (human) enzyme inhibition; recombinant TDP1, AlphaScreen DNA substrate cleavage; Potency, µM (series often up to 130 µM), for inactives: top-dose activity change, negative = inhibition, hits mostly inhibitors; 0.28% of 350,000 active; further: potency means the concentration at half of the fitted maximal effect; on the % scale 0 is the no-effect control and ±100 the full control effect; nearly all actives have a fitted effect of over 40% in size
Target sequence (Q9NUW8 whole entry, looked up): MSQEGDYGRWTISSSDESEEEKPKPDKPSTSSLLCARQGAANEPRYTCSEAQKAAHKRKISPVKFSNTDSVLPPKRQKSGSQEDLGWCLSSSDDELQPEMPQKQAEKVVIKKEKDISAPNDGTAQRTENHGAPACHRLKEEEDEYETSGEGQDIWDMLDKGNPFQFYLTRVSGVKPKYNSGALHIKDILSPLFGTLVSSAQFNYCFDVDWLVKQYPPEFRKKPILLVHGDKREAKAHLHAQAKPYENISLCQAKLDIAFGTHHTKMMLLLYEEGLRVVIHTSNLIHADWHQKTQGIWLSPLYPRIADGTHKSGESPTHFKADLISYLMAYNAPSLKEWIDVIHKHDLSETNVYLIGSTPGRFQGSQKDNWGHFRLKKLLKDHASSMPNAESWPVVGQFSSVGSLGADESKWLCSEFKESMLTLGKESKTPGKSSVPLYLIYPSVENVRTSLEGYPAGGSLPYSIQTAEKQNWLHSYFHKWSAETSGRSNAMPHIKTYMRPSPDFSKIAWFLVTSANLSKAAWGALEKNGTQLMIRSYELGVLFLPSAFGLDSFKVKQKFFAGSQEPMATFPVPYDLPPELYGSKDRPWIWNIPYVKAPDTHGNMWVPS
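Tdp1 1 nM final; 15 min RT w/ cpd; substrate 15 nM, 5 min; beads 10 ug/ml, 10 min; AlphaScreen read. Neg ctrl: no enzyme.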
TGFb SMAD3 inh = inhibitors of TGF-b signaling; HepG2 CAGA-GFP TGF-b/SMAD3 reporter, GFP fluorescence, 18 h; TGF-beta stimulated, 500 pg/mL final; 1.2% of 410,000 active; Potency, µM (top dose mostly 46.1 µM), inactives show at the highest dose activity, negative = inhibition, most hits filed as inhibitors; further: potency means the concentration at half of the fitted maximal effect; on the % scale 0 is the no-effect control and ±100 the full control effect; nearly all actives have a fitted effect of over 65% in size
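Inhibition of TGF-beta-driven CAGA-GFP reporter expression in HEPG2 cells is measured by cellular GFP fluorescence after 18 h stimulation with 500 pg/mL recombinant TGF-beta in 1% FBS medium at 37 degrees C.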
DT40 TDP1 no CPT = qHTS for Inhibitors of human tyrosyl-DNA phosphodiesterase 1 (TDP1): qHTS in cells in absence of CPT | DT40 Tdp1-/- hTDP1 cells, no CPT, ATP luminescence, 48 h | Potency, µM (series often up to 46.2 µM), inactives show top-dose activity change, negative = growth inhibition, most hits filed as inhibitors | 15% of 420,000 active | AID 686978, 2013; further: potency means the concentration at half of the fitted maximal effect; on the % scale 0 is the no-effect control and ±100 the full control effect; nearly all actives have a fitted effect of over 55% in size
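Camptothecin absent (DMSO only). Human TDP1-complemented DT40 knockout cells, 400 cells/well, 37 °C for minimum 48 hr; ATP measured via CellTiter-Glo, 30 min dark incubation, luminescence.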
DT40 TDP1 CPT = DT40-hTDP1 cell growth loss with CPT; chicken DT40 Tdp1-/-;hTDP1 cells + 20 nM CPT, ATP luminescence, 48 h; Potency, µM (top dose mostly 46.2 µM), inactives show at the highest dose activity change, negative = growth inhibition, actives largely listed as inhibitors; 12% of 420,000 active; further: potency means the concentration at half of the fitted maximal effect; on the % scale 0 is the no-effect control and ±100 the full control effect; nearly all actives have a fitted effect of over 55% in size
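Chicken DT40 Tdp1-/- cells complemented with human TDP1, 400 cells/well, exposed to compounds plus 20 nM camptothecin for at least 48 h at 37 C; viability read as ATP content by CellTiter-Glo luminescence.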
HepG2 tox = kills HepG2 cells in TGF-b inhibitor counter-screen. Potency, µM (highest dose often 46.1 µM), for the others: top-dose activity change, negative = cytotoxicity, hits mostly cytotoxic. 0.76% of 410,000 active. AID 588856. HepG2 CAGA-GFP viability, ATP luminescence, 18 h; further: potency means the concentration at half of the fitted maximal effect
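CellTiter-Glo luminescence gave cytotoxicity after 18 hours at 37 degrees C. The cells were HepG2 CAGA-GFP in 1% FBS DMEM, stimulated with 500 pg/mL TGF-beta after compound addition. %Activity was normalised to no-cell wells (complete cell-killing) and DMSO (no toxicity), and curves were fitted and classified.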
IL-1B inflam inh = blocks inflammasome-driven IL-1 beta release; THP-1 LPS/ATP IL-1B secretion, AlphaLISA, 16 h; active compounds read low; activity change, % at 57.5 µM; 4.7% of 360,000 active; AID 743279; in the data active means activity change below about -50%; inconclusive means mostly about -30% to -49%; further: on the % scale 0 is the no-effect control and ±100 the full control effect
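THP-1 cells pretreated 1 hr with compounds (up to 57.5 uM final), then stimulated with LPS (250 ng/mL final) plus ATP (1.25 mM final); secreted IL-1B measured by AlphaLISA after 16 hr, decreased signal indicating inhibition.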
An asterisk follows results filed as active; ? = inconclusive; / = no result shown; ! = a repeat was not active; [ ] = remark or other dose. In the library only some 19% were active in any assay of this set; here they are far more common. Unless noted, the call rests on the fitted dose curve; in most records, active means well fitted curve in the direction sought with a large enough effect; inconclusive means small, poorly fitted or top-dose-only effect, or another doubt; inactive means no such curve, though single readings can be large; an effect the other way counts as inactive or inconclusive.

SMILES	TDP1 inh	TGFb SMAD3 inh	DT40 TDP1 no CPT	DT40 TDP1 CPT	HepG2 tox	IL-1B inflam inh
CC(C)(C)C(=O)CSc1nc2ccsc2c(=O)n1Cc1ccccc1Cl	-4%	-1%	15µM*	21µM*	-10%	/
CC1CC2(C)Oc3ccccc3CC2C(C)C1CNCCCN(C)C (stereo not drawn)	3%	?	1.2µM*	4.1µM*	13µM*	?
Cc1c(CN(C)C(=O)c2cc(-c3ccccc3)nc3ccc(Br)cc23)cnn1C	-1%	-26%	10µM*	21µM*	-29%	/
O=C(COC(=O)C1CCN(S(=O)(=O)c2cccc3cccnc23)CC1)c1ccccc1	0%	-5%	-1%	-10%	1%	-6
COc1cc(NC(=O)CSc2nc3nc(C)c(Cc4ccccc4)c(C)n3n2)cc(OC)c1OC	10%	-8%	21µM*	21µM*	-21%	/
Cc1ccc(CN2CC(N3CCCCC3)CS2(=O)=O)cc1 (stereo not drawn)	/	-28%	-16%	-23%	0%	58
O=C(NC(Sc1ccc(Cl)cc1)C(=O)O)c1ccccc1 (stereo not drawn)	/	-11%	?	21µM*	-27%	-2
COc1cc(C[C@H](C)[C@H](C)Cc2ccc3c(c2)OCO3)ccc1O	2%	?	?	?	-72%	-12
CCC1CCCCN1C(=O)CSc1nnc(-c2c[nH]c3ccccc23)o1 (stereo not drawn)	8%	4%	?	21µM*	-27%	-21
CC(C)C(=O)Nc1cccc(-c2nc3ncccc3o2)c1	/	-1%	20%	3%	-13%	0
O=C1C=CC(=O)N1c1ccc(-c2nc3ccccc3o2)cc1	/	?	1.6µM*	1.8µM*	-43%	-22
Cc1onc(-c2ccccc2Cl)c1C(=O)NCc1ccc(F)cc1	5%	15%	?	-4%	-1%	41
CC(=O)c1ccc(N2CCN(c3ncnc4c3cnn4C)CC2)cc1	5%	-9%	8.2µM*	?	1%	/
COC(=O)[C@H]1[C@H]2C[C@@H]3c4[nH]c5cc(OC)ccc5c4CCN3C[C@H]2C[C@@H](OC(=O)c2cc(OC)c(OC)c(OC)c2)[C@@H]1OC	16%[56.1 µM]	-6%	?	16µM*!	-1%	-29
C#CCCCCCCCCCCCC(O)CC(O)COC(C)=O (stereo not drawn)	3%[56.1 µM]	/	?	?	/	/
CC(C)C[C@H]1CNC(=S)N1CC1CCN(CCC23CC4CC(CC(C4)C2)C3)CC1	/	?	16µM*	?	-6%	-50*
O=C(NCCc1ccccc1)C(=O)N/N=C/c1ccc2c(c1)OCO2	2%	7%	21µM*	23µM*	-5%	0
CC(=O)Nc1cccc(-c2ccnc3c2CC(C(=O)Nc2cccc(NS(C)(=O)=O)c2)O3)c1 (stereo not drawn)	/	0%	-28%	-18%	-45%	-1
COc1ccc(N(CC(=O)Nc2ccc(C)cn2)S(=O)(=O)c2c(C)nn(C)c2C)cc1	5%	-6%	-26%	?	6%	21
COc1cccc(-n2cc(C(=O)NCCc3ccc(C)cc3)c3ccccc3c2=O)c1	3%	-29%	10µM*	8.2µM*	-24%	/
CCOc1ccc(S(=O)(=O)O)c2cccnc12	7%	/	-4%	-6%	/	/
CCCCn1c(SCC(=O)c2ccc3c(c2)OCCO3)nnc1-c1ccoc1C	2%	13%	?	?	-22%	-96*
Cc1ccc(S(=O)(=O)Nc2ccc(C(=O)NCCCn3ccnc3)cc2)cc1[N+](=O)[O-]	1%	5%	28%	-2%	1%	-12
COc1ccc(C(=O)Nc2ccc(NC(C)=O)cc2)cc1S(=O)(=O)N(C)Cc1ccccc1	0%	-1%	?	-26%	-9%	?
Cc1occc1-c1nnc(SCC(=O)c2ccc3c(c2)OCCO3)n1CC1CCCO1 (stereo not drawn)	/	-6%	-5%	-25%	5%	8
SMILES	TDP1 inh	TGFb SMAD3 inh	DT40 TDP1 no CPT	DT40 TDP1 CPT	HepG2 tox	IL-1B inflam inh
CC1(C)CN=c2s/c(=C\c3ccc(Cl)cc3)c(=O)n2C1	-2%	?	18µM*	12µM*	-48%	-86*
COc1cc(OC)cc(C(=O)Nc2cc3c(cc2N2CCCC2)n(C)c(=O)c(=O)n3C)c1	/	-14%	?	?	4%	/
Cc1ccc(CC(=O)Nc2nc3ccccc3[nH]2)cc1C	4%	-2%	1.8µM*	3.5µM*	7%	7
COc1cccc(NC(=O)CN(C)C(=O)/C=C/c2cn(-c3ccccc3)nc2-c2ccc(C)cc2)c1	/	-18%	?	?	1%	?
CC(=O)c1ccc(N=C2C(=O)Nc3ccccc32)cc1	/	-11%	13µM*	?	3%	-8
CC1=C(C(=O)N(C(C)C)C(C)C)CC(CC(=O)NCCc2ccccn2)C(=O)N1Cc1ccccc1 (stereo not drawn)	/	21%	-28%	-10%	5%	8
CCN(CC)CCNC(=O)c1cn(-c2ccccc2)nc1-c1cccs1	5%	-6%	-18%	-15%	-33%	-21
CCN1C(=O)C(=O)N(CC(=O)Nc2ccccc2OC(F)F)C1=O	1%	-3%	-15%	8%	-1%	9
CC1CCCCN1Cc1c(O)ccc2c(=O)c(-c3ccccc3Cl)c(C(F)(F)F)oc12 (stereo not drawn)	/	-1%	/	/	-16%	/
CCOC(=O)c1ccc(NC(=O)c2cc3c(=O)n(C)c4ccccc4c3n2C)cc1	1%	-21%	0%	25%	2%	/
CCOc1ccc(NS(=O)(=O)c2ccc3c4c(cccc24)C(=O)N3)cc1	/	?	?	16µM*	-41%	/
COc1ccc(C2(C)NC(=O)N(CC(=O)c3cc(C)n(C4CC4)c3C)C2=O)cc1OC (stereo not drawn)	4%	-22%	13µM*	18µM*	11%	7
O=C(NNS(=O)(=O)c1ccc([N+](=O)[O-])cc1)c1ccccc1	/	-3%	3%	-4%	7%	-3
Cc1ccc(-c2ccc(C#N)c(=O)n2CC(=O)N(C)C)cc1	4%	15%	?	-11%	-1%	21
O=C(COc1coc(CN2CCc3ccccc32)cc1=O)N1CCCCC1	3%	9%	1%	8%	-1%	11
COc1ccc(OC)c2c(/C=C/c3c[nH]c4ccccc34)ccnc12	/	?	?	-111%	-4%	/

Screening results as filed in PubChem BioAssay.
